Data on eleven compounds can be found in PubChem BioAssay AID651844 (Broad Institute, 2012).

Structures are written as SMILES. Measured potencies and affinities stand elsewhere. Results filed as inconclusive are left out. The source made the active and inactive calls.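 How the source made its calls: active means every test run shows a luminescence drop with half-maximal concentration at most twice the top tested dose; inconclusive means test runs disagree, weak flat response, or unreliable curve fit; inactive means the rest.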

The assay is described as follows: NIH/3T3 fibroblast cytotoxicity, dose response, cytotoxicity control, cell-based, dry powder samples (AID 651844). The settings on record: NIH/3T3 viability, CellTiter-Glo ATP luminescence, 90 h; series mostly up to 16 µM.
On to `C[C@@H]1CN([C@@H](C)CO)C(=O)c2cccc(NC(=O)c3ccncc3)c2O[C@H]1CN(C)Cc1ccncc1`, for which the outcome was inactive.
Take `CC(C)N1C[C@H](C)[C@@H](CN(C)Cc2ccccc2Cl)Oc2c(NC(=O)c3ccncc3)cccc2C1=O`: the call was inactive.
Take `C[C@@H]1CN([C@@H](C)CO)C(=O)c2cccc(NC(=O)c3ccncc3)c2O[C@H]1CN(C)Cc1ccc(C(=O)O)cc1`: the call was inactive.
In the case of `CC(C)N1C[C@H](C)[C@@H](CN(C)Cc2ccc(Cl)cc2)Oc2c(NC(=O)c3ccncc3)cccc2C1=O`, the outcome was inactive.
In the case of `CC(C)N1C[C@H](C)[C@@H](CN(C)C(=O)OC(C)(C)C)Oc2c(C#N)cccc2C1=O`, the compound was called inactive.
With `CC(C)N1C[C@H](C)[C@@H](CN(C)Cc2ccc(Oc3ccccc3)cc2)Oc2c(NC(=O)c3ccccc3)cccc2C1=O`, the compound was called inactive.
With `CC(C)N1C[C@H](C)[C@@H](CN(C)C(=O)OC(C)(C)C)Oc2c(NC(=O)c3cccnc3)cccc2C1=O`, the compound was classed as inactive.
Consider `C[C@H]1CN([C@@H](C)CO)C(=O)c2cccc(NC(=O)c3ccncc3)c2O[C@@H]1CN(C)Cc1ccccc1`, for which the compound was called inactive.
The result for `C[C@@H]1CN([C@@H](C)CO)C(=O)c2cccc(NC(=O)c3ccncc3)c2O[C@@H]1CN(C)Cc1ccc(Oc2ccccc2)cc1` reads “inactive”; that for `CC(C)N1C[C@H](C)[C@@H](CN(C)Cc2ccc(Oc3ccccc3)cc2)Oc2c(NC(=O)c3cccnc3)cccc2C1=O`, “inactive”.
Next, `CC(C)N1C[C@H](C)[C@@H](CN(C)C(=O)OC(C)(C)C)Oc2c(NC(=O)c3ccncc3)cccc2C1=O`: “inactive”.
